U2OS ROS induce: cancer cell ROS induction; U2OS ROS induction, H2DCF-DA fluorescence; AID 624156; ROS induction (% of piperlongumine), % at 10 µM; actives 2% (n = 46,000); in the data active = ROS induction above about 79%, passing the limit was not always enough;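 note: 0% = DMSO vehicle median and 100% = reference compound median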
* hit, by the source's call. The sample as a whole holds a higher share of hits than the screen did.

SMILES	U2OS ROS induce
CC(C)(C)c1nc(-c2ccc(-c3ccon3)s2)no1	-6
COC(=O)c1c(NC(=O)C2CC(=O)NN2Cc2ccccc2)sc2c1CCC2 (stereo not given)	149*
COc1ccc(S(=O)(=O)Nc2ccc3c(c2)C(=O)N([C@@H](C)CO)C[C@@H](C)[C@H](CN(C)C(=O)Nc2ccc(F)cc2)O3)cc1	-10
COc1ccc(S(=O)(=O)N(C)C[C@@H]2Oc3ccc(N(C)C)cc3CC(=O)N([C@H](C)CO)C[C@H]2C)cc1	96*
O=C(/C=C/S(=O)(=O)c1ccc(Cl)cc1)c1ccc(F)cc1	6
CN(C)c1ccc(-c2nc3ccc4ccccc4c3c3c2CCC3)cc1	10
C[C@@H]1CCCCO[C@@H](CN(C)C(=O)Nc2cccc3ccccc23)[C@@H](C)CN([C@H](C)CO)C(=O)c2cc(NC(=O)C3CCCCC3)ccc2O1	134*
COc1ccc(C#Cc2cnc3c(c2)C(=O)N([C@H](C)CO)C[C@H](C)[C@H](CN(C)C(=O)NC2CCCCC2)O3)cc1OC	135*
COc1ccc(CN(C)C[C@H]2Oc3c(NC(=O)Nc4ccc(OC)cc4)cccc3C(=O)N([C@H](C)CO)C[C@@H]2C)cc1	13
COc1ccc(CCNC(=O)[C@@]2(Sc3ccc(C)cc3)CC(=O)N(C3CCCCC3)[C@@H]2c2ccc(CO)cc2I)cc1	160*
COC(=O)c1c(NC(=O)Nc2ccccc2)sc2c1CCCC2	30
Cc1ccc(N2C(=O)CSC2c2ccccc2C(F)(F)F)cc1C (stereo not given)	-9
CC(C)(C)c1csc(-c2ccc(OC(F)(F)F)cc2)n1	-13
C[C@H](CO)N1C[C@H](C)[C@H](CN(C)Cc2ccc(-c3ccccc3)cc2)Oc2ccc(NC(=O)CCC(F)(F)F)cc2C1=O	9
Cc1onc(-c2ccccc2Cl)c1C(=O)OC(c1ccccc1)C(F)(F)F (stereo not given)	8
O=C(CCCCC(=O)N/N=C/c1ccc(I)cc1)NO	-1
C[C@@H]1CN([C@@H](C)CO)C(=O)c2cc(NC(=O)c3ccncc3)ccc2O[C@H]1CN(C)Cc1ccc(C(F)(F)F)cc1	6
CN(CC(=O)Nc1ccc(Cl)c(Cl)c1)S(=O)(=O)c1ccc(F)cc1	5
O=C(CCCCC(=O)N/N=C/c1ccc(F)c(Oc2ccccc2)c1)NO	-11
CS(=O)(=O)N(CC(=O)Nc1ccc(F)cc1)c1cccc(Br)c1	4
COC(=O)C(CC#Cc1ccc2c(c1)[C@]1(C(=O)N2)[C@H](C(=O)N2CCCCCCC2)[C@H]2C(=O)O[C@H](c3ccccc3)[C@H](c3ccccc3)N2[C@@H]1c1ccccc1OCCO)C(=O)OC	50
O=C(CSc1nnc(-c2ccccc2O)n1-c1ccccc1)N1CCN(c2ccccc2)CC1	12
CC(Oc1ccccc1)C(=O)Nc1cc([N+](=O)[O-])ccc1O (stereo not given)	11
CCN(CC)c1ccc(-c2cc(C(=O)O)c3c(ccc4ccccc43)n2)cc1	440*
CCCNC(=O)c1[nH]c2cc(OC)ccc2c1Sc1ccccc1	-6
SMILES	U2OS ROS induce
O=C(CSc1nc2cc(Cl)ccc2s1)Nc1ccc(I)cc1	1
CC(C)NC(=O)N(C)C[C@H]1Oc2c(NC(=O)NC3CCCCC3)cccc2C(=O)N([C@H](C)CO)C[C@H]1C	13
C=CCNC(=O)[C@H]1[C@@H]2C(=O)O[C@@H](c3ccccc3)[C@@H](c3ccccc3)N2[C@@H](c2ccccc2OCCO)[C@]12C(=O)N(C(=O)OCCOC)c1ccc(C#CC3=CCCCC3)cc12	177*
CN1CCN(c2ccc(CNC(=O)c3cccnc3Oc3ccc(Cl)cc3)cc2)CC1	-6
C[C@@H]1CCCCO[C@@H](CN(C)Cc2ccc(C(F)(F)F)cc2)[C@@H](C)CN([C@H](C)CO)C(=O)c2cc(NC(=O)c3ccccc3)ccc2O1	71
C[C@@H]1CN([C@H](C)CO)C(=O)Cc2cc(NC(=O)Cn3cnnn3)ccc2O[C@H]1CN(C)Cc1ccc(-c2ccccc2)cc1	0
C[C@@H]1CCCCO[C@H](CN(C)C(=O)Nc2cccc3ccccc23)[C@@H](C)CN([C@H](C)CO)C(=O)c2cc(NS(=O)(=O)c3ccccc3)ccc2O1	56
CCOC(=O)c1sc2nc(C)nc(N3CCC(C)CC3)c2c1C	3
COC(=O)c1cc(O)cc(OC)c1C(=O)c1c(O)cc(C)cc1OC	-6
NC(=O)C(Cc1ccccc1)N1C(=O)C2C3C=CC(C3)C2C1=O (stereo not given)	-7
COc1cc2c(cc1OC)CN(C(=O)[C@H]1[C@@H]3C(=O)O[C@@H](c4ccccc4)[C@@H](c4ccccc4)N3[C@@H](c3ccc(OCCO)cc3)[C@]13C(=O)Nc1ccc(C#CC4=CCCCC4)cc13)CC2	61
Cc1ccc(-c2nnc(SCC(=O)c3ccccc3)n2-c2ccccc2)cc1Cl	-1
CNC[C@@H]1Oc2ccc(NS(=O)(=O)c3c(C)noc3C)cc2CC(=O)N([C@H](C)CO)C[C@H]1C	99*
CCOc1ccc(-c2cn3c(n2)sc2cc(C(=O)N4CCN(C)CC4)ccc23)cc1	35
Cc1ccc(S(=O)(=O)N(C)C[C@H]2Oc3c(NC(=O)Nc4c(C)noc4C)cccc3C(=O)N([C@H](C)CO)C[C@@H]2C)cc1	-4
C=CCNC(=O)c1cc2c(=O)n3ccccc3nc2n(CCC)c1=N	56
O=C(NO)c1ccc(C(=O)N/N=C/c2ccc(I)cc2)cc1	-7
COc1ccc2c(c1)C(=O)/C(=C/c1ccc(N(C)C)cc1)CC2	122*
C[C@@H]1CCCCO[C@H](CN(C)C(=O)Nc2cccc3ccccc23)[C@@H](C)CN([C@H](C)CO)C(=O)c2cc(NC(=O)Nc3cccc4ccccc34)ccc2O1	53
COc1cc(Cl)c(C)cc1NC(=O)C1CCC(=O)N1S(=O)(=O)c1ccc(C)cc1 (stereo not given)	-6
COc1ccc(/C=C2\CCc3ccccc3C2=O)cc1Cn1cccn1	1
Cc1cccc(-n2ncc3c(Nc4ccc(-c5ccccc5)cc4)ncnc32)c1	4
COc1ccc(OC)c(S(=O)(=O)N(C)CC(=O)N2CCOCC2)c1	-13
CC1(C)CC(=O)C2=C(C1)OC(N)=C(C#N)C21C(=O)N(CO)c2ccccc21 (stereo not given)	-3
Cc1nnsc1-c1onc(C)c1C(N)=O	-12
C[C@@H]1CN([C@H](C)CO)C(=O)CCCn2cc(nn2)CO[C@@H]1CN(C)S(=O)(=O)c1ccccc1	104*
C[C@@H]1CN([C@@H](C)CO)C(=O)c2cc(NC(=O)Cc3ccccc3)ccc2O[C@@H]1CN(C)Cc1ccc(-c2ccccc2)cc1	60
Cc1noc(C)c1NC(=O)N(C)C[C@H]1Oc2c(NC(=O)CCCCCC(=O)Nc3ccccc3N)cccc2C(=O)N([C@H](C)CO)C[C@@H]1C	16
CC(=O)c1cccc(NC(=O)CSC2=C(C#N)C(c3ccccc3C)C3=C(CCCC3=O)N2)c1 (stereo not given)	51

Compound activity: PubChem, Broad Institute
